# This is one part of a sample in which hits are shown more often than they occur.
# Sfp inh: qHTS Assay for Inhibitors of Bacillus subtilis Sfp phosphopantetheinyl transferase (PPTase); 4'-phosphopantetheinyl transferase ffp (Bacillus subtilis), Q9F4F7; Biochemical Sfp PPTase activity, qHTS; Potency, µM, without a hit: largest response in the series, negative = inhibition, most hits filed as inhibitors; 310,000 tested, 3.5% active;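 further: the enzyme is Sfp with the accession as filed and its product quenches rhodamine fluorescence; 0% = enzyme reaction without inhibitor and -100% = no enzyme wells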
#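 After 15 min at room temperature with compound, 15 nM Sfp received 5 uM rhodamine-CoA plus 12.5 uM BHQ-2-ybbR (50 mM Hepes pH 7.6, 10 mM MgCl2). Rate came from the fluorescence difference over 30 min, ex 525/em 598 nm.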
# ALOX12 inh: Primary qHTS assay for inhibitors of human arachidonate 12S-lipoxygenase (ALOX12): Round 2; 580,000 tested, 1.1% active; purified 12hLO, xylenol orange hydroperoxide absorbance; Potency, µM (highest dose often 108 µM), for the others: at the highest dose activity change, negative = inhibition, actives largely listed as inhibitors; Polyunsaturated fatty acid lipoxygenase ALOX12 (Homo sapiens), P18054; further: on the % scale 0 is the no-effect control and ±100 the full control effect
# Target sequence (P18054 whole entry, looked up): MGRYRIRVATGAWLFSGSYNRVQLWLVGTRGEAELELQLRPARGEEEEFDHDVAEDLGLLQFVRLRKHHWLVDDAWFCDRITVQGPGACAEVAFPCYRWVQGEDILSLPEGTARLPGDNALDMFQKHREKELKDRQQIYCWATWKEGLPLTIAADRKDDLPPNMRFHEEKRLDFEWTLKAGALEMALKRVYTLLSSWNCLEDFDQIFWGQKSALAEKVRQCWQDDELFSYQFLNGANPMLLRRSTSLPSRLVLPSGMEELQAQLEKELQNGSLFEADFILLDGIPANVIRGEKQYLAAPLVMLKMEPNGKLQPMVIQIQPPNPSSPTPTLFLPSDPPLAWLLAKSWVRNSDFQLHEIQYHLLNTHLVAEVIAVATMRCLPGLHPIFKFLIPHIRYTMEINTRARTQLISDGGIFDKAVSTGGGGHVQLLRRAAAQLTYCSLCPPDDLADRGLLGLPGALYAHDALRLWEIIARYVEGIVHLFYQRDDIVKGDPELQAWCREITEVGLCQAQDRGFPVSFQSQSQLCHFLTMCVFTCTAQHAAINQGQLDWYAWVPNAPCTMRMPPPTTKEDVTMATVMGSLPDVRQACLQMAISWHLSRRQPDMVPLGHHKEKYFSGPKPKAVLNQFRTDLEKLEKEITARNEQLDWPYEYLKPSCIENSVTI
#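 Purified human 12hLO (150 nM final) in 25 mM Hepes, 0.01% Triton X-100, pH 7.0 was preincubated 15 min at room temperature with compound. Then 40 uM arachidonic acid was added, 30 min. Hydroperoxide was read by Fe-XO absorbance ratio 573/405 nm.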
# GRP78 ERSR act: qHTS for Inducers of the Endoplasmic Reticulum Stress Response (ERSR) in Human Glioma: qHTS; AID 602332, 2012; Potency, µM, for the others: at the highest dose activation, hits mostly activators; U87-MG GRP78 promoter luciferase reporter, 16 h; 420,000 tested, 0.02% active; further: series mostly up to about 76 µM; % of control where 0% means no effect; nearly all actives have a fitted effect of over 35% in size
#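 Stably transfected U87-MG glioma cells carrying a GRP78-based luciferase sensor; 16 h compound incubation. Luminescence end-point read 10 min after Bright-Glo addition at room temperature.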
# G9a block: qHTS Assay for Inhibitors of Histone Lysine Methyltransferase G9a. G9a H3K9 monomethylation, AlphaScreen, 2 h. Potency, µM (highest dose often 102 µM), for inactives: top-dose activity, negative = inhibition, usual class: inhibitors. 350,000 tested, 8.8% active. AID 504332, 2011; further: on the % scale 0 is the no-effect control and ±100 the full control effect; nearly all actives have a fitted effect of over 75% in size
#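 G9a (20 nM) preincubated 15 min RT with compounds, then 500 nM biotinylated H3K9 peptide and 20 uM SAM added; 2 h RT reaction. Monomethyl-H3K9 product detected by AlphaScreen with anti-H3K9me1 antibody, streptavidin donor and anti-rabbit IgG acceptor beads.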
# VDR inh: Inhibitors of the vitamin D receptor (VDR): qHTS; VDR-SRC2-3 peptide fluorescence polarization, 2 h; 400,000 tested, 0.93% active; Potency, µM, without a hit: max response, negative = inhibition, usual class: inhibitors; AID 504847, 2011; further: on the % scale 0 is the no-effect control and ±100 the full control effect
#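 Compounds are added to VDR with labelled SRC2-3 coactivator peptide and held 2 h at room temperature. Inhibition of the VDR–peptide interaction is then read as a change in fluorescence polarization.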
# * = called active by the depositor; i = inactive; ? = inconclusive; . = no result shown; ! = not active in a repeat; [ ] = remark or other dose. The call rests on the fitted dose curve; in most records, active means well fitted curve in the direction sought with a large enough effect; inconclusive means small, poorly fitted or top-dose-only effect, or another doubt; inactive means no such curve, though single readings can be large; an effect the other way counts as inactive or inconclusive. Potency means the concentration at half of the fitted maximal effect.
SMILES,Sfp inh,ALOX12 inh,GRP78 ERSR act,G9a block,VDR inh
O=C(O)CNS(=O)(=O)c1c(F)cc(F)cc1Br,.,-9%,.,.,.
CCCc1nc(C)cc(N2CCN(c3ccccc3)CC2)n1,?,?,-6%,50µM*,-12%
Cc1noc(C)c1Cn1cc2c3c(cccc31)[C@H](CC(C)C)N[C@H](C(=O)NCC1CC1)C2,.,5%[176 µM],.,.,.
CCOC(=O)COn1c(=O)c(-c2ccc(OC)c(OC)c2)[n+]([O-])c2ccccc21,?,?,.,22µM*,.
CC(C)C(C(=O)NC1CCCCC1)c1ccc(Cl)cc1 (configuration not stated),.,16%,.,.,.
Cc1onc(-c2ccccc2Cl)c1C(=O)NCCn1c(C)cc2ccccc21,8%,.,0%,50µM*,-10%
COc1ccc(-c2ccn(-c3cccc(F)n3)n2)cc1,-16%,?,7%,14µM*,-23%
O=[N+]([O-])c1cccc(-c2nnc3ccc4ccccc4n23)c1,-18%,-1%,-1%,14µM*,-4%
CC(=O)Oc1ccccc1C(=O)Nc1ccc2c(c1)CN(Cc1ccc(Cl)cc1)C(=O)C(C)O2 (configuration not stated),.,8%,.,.,.
CCCOc1ccc(/C=C/C(=O)Nc2cc(C(C)(C)C)ccc2OC)cc1OC,.,-11%,.,.,.
CCOC(=O)[C@]12CCC=C1N(Cc1ccc3c(c1)OCO3)C(=O)[C@H](CC(=O)NCCCCc1ccccc1)C2,.,-1%,.,.,.
Fc1ccc(Br)cc1/C=N/N1CCN(c2ccccc2)CC1,-12%,0%,8%,-6%[0.501 µM],1%
CC1=NN(c2ccccc2)C(=O)/C1=C\c1sccc1C,-3%,0%,-2%,?,?
O=C(COc1ccccc1-c1noc(-c2cccc(Cl)c2)n1)N1CCCCCC1,.,23%,.,.,.
O=C(N[C@H]1[C@H]2CCO[C@H]2[C@@H]1N1CCCC1)c1ccc(-c2cccc(F)c2)cc1,.,5%,.,.,.
CCN(CC)CCCN1C(=O)C(O)=C(C(=O)c2sc(C)nc2C)C1c1ccc(C)o1 (configuration not stated),1%,.,.,-17%[59 µM],.
Cc1ccc(-c2nc3c(c(SCC(=O)Nc4cccc(C(=O)O)c4)n2)Cc2cccc(C)c2O3)cc1,.,.,2%,10µM*,6%
CC(C)C(NC(=O)c1cccc(CS(C)(=O)=O)c1)c1ccc(F)cc1 (configuration not stated),.,-26%,.,.,.
CCN1CC(C)C(=O)CC1C (configuration not stated),.,-14%,.,.,.
S=C(NCCNc1c(Cl)c(Cl)c(Cl)c(Cl)c1Cl)Nc1ccccc1,.,13µM*,.,.,.
Cc1cc(NC(=O)c2cccnc2)cc(-c2nc3cc(C(C)C)ccc3o2)c1O,.,18%,.,.,.
Cc1cccc(C)c1NC(=O)COC(=O)CSc1nnc(N)s1,-11%,?,-3%,18%[59 µM],-19%
CC(C)C(=O)NCCNC(=O)NC(CN(C)C)c1ccccc1 (configuration not stated),.,-2%,.,.,.
Cc1cc(C)c(NC(=O)c2c[nH]c(=S)n2-c2ccc(F)cc2)c(C)c1,-11%,?,-3%,2.8µM*,-7%
COc1ccc(CC(=O)OCC(=O)Nc2cc(S(=O)(=O)N3CCOCC3)ccc2N2CCCC2)cc1,-5%,-3%,-3%,40µM*,-17%
SMILES,Sfp inh,ALOX12 inh,GRP78 ERSR act,G9a block,VDR inh
C/C=C/c1ccc(OCC(O)CNCC(c2ccc(OC)cc2)N(C)C)c(OC)c1 (configuration not stated),-24%,-20%,-7%,?,2%
COc1ccc2[nH]c(=O)c(CCC(=O)O)cc2c1,.,-5%,.,.,.
CC(=O)N1CCC(N(CCN2CCOCC2)C(=S)Nc2ccc(C)cc2C)CC1,15%,-15%,-6%,1%[59 µM],-22%
COc1ccc(-c2nc(C(C)C)nc3c2CCN(C(=O)c2ccccc2Cl)CC3)cc1,.,-28%,.,.,.
Cc1ccc(C=NNC(=O)c2cc(-c3cccnc3)nc3ccccc23)o1,.,10µM*,-5%,.,-18%
COCCn1c(C)cc(C(=O)C(=O)Nc2nnc(COc3ccc(C)cc3)s2)c1C,.,47%,.,.,.
CC(=O)Nc1n[nH]c(S(=O)(=O)Cc2ccc(Cl)cc2Cl)n1,0%,?,-3%,45µM*,-1%
Cc1cc(CN2CCN(c3cccc(C)c3C)CC2)cs1,.,?,-5%,-2%[59 µM],6%
COc1ccc(NC(=S)NC(=O)c2cc3ccccc3o2)c(OC)c1,-10%,?,-1%,10µM*,-28%
CCCOc1ccc(OCCOCCN2CCc3ccccc3C2)cc1,?,?,3%,10µM*,-18%
CCN(CC)C(=O)C1CCN(CC2CC=CCC2)CC1 (configuration not stated),-9%,-44%,3%,13µM*,16%
CC(=O)N1N=C(c2cccc([N+](=O)[O-])c2)OC1c1ccc(Br)cc1 (configuration not stated),13%,15%,-2%,45µM*,-8%
Cc1nn(CC(=O)NC(C)(C)C)c(C)c1S(=O)(=O)N1CCCC(C(=O)N2CCCCC2)C1 (configuration not stated),.,-2%,.,.,.
Cc1ccc(N=Cc2c(O)c3ccccc3oc2=O)cc1F,8%,0%,-14%,35µM*,-17%
Cc1ccc(C2C(C(=O)c3sc(C)nc3C)=C(O)C(=O)N2CCN2CCOCC2)o1 (configuration not stated),-9%,?,1%,35µM*,-7%
COc1ccc(N2C(=O)[C@@H]3[C@H](C2=O)[C@H]2c4ccccc4C=CN2[C@@H]3C(=O)Nc2ccccc2)cc1,-5%,?,1%,8.9µM*,-15%
O=C(/C=C/c1ccc2c(c1)OCCCO2)c1ccccc1OCc1ccccc1,.,8%,.,.,.
CCCCCCOC1(c2ccccc2)OC(=O)c2ccccc21 (configuration not stated),-1%,14%,-5%,84%[59 µM],5%
COc1ccc(N2Cc3cccc(C(=O)NCc4ccc(C)cc4)c3C2=O)cc1,.,27%,.,.,.
CC(C)NCC#CCOc1ccc(Cl)cc1,-25%,-19%,1%,7.9µM*,-15%
N#Cc1c(NCc2ccncc2)nc(-c2ccccc2)c2c1CCCC2,.,8%,.,.,.
Cc1cc(C(=O)N2CCCc3ccccc32)c2ccccc2n1,.,-2%,.,.,.
O=C(C1COc2ccccc2O1)N1CCc2ccccc21 (configuration not stated),-7%,?,4%,50µM*,10%
COc1cc(N=c2ssnc2Cl)c(OC)cc1Cl,10µM*,2.5µM*!,?,1.1µM*,16µM*
C/C(=N\NC(=S)Nc1ccccc1C)c1ccc(O)cc1,25µM*,.,21%,35µM*,?
Cc1cc(NC(=O)CSc2nnc3ccc(-c4ccc(F)cc4)nn23)no1,.,14%,0%,50µM*,-10%
